Sampled rows, rich in hits. Any-hit rate of the full collection: about 1.6%.
KCNQ2 enhance: enhances the rat KCNQ2 potassium channel; O88943; CHO-K1 KCNQ2, FluxOR thallium flux fluorescence; hits give high values; B-score at 10 µM; 0.54% of 310,000 active; AID 2239;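 active = fluorescence ratio B-score at least 3 SD of library B-scores, with initial fluorescence B-score within 3 of them, cut at about 5.3 in these data; same plate scores as AID 2156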;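 note: B-score of peak minus minimum over baseline fluorescence ratio after K+ and Tl+ stimulus; positive B-score means potentiation of KCNQ2 with more thallium influx and brighter signal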
KCNQ2 inh: KCNQ2 (rat) channel inhibition; O88943; CHO-K1 KCNQ2, FluxOR thallium flux, 20 min; hits give low values; B-score at 10 µM; 1.1% of 310,000 active; AID 2156;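 active = fluorescence ratio B-score at most minus 3 library SDs, with starting brightness B-score within 2 library SDs, cut at about -5.5 in these data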
* = called active by the depositor; i = inactive; . = no result given.

SMILES	KCNQ2 enhance	KCNQ2 inh
Cc1ccc(CNC(=O)CSc2nc3ccsc3c(=O)n2Cc2ccc(C(=O)O)cc2)cc1	.	i
Cc1sc2nc(SCc3nc(-c4ccccc4)no3)n(-c3ccccc3)c(=O)c2c1C	-9	-9*
CN(C[C@H](Cc1ccccc1)N(C[C@@H](CC1CCCCC1)N(CCc1ccccc1)N=O)N=O)N=O	.	i
COc1ccc(/C=C(/NC(=O)c2ccco2)C(=O)N2CCCCC2)cc1	.	i
CCOc1ccc(-n2ccc(=O)c(C(=O)Nc3ccc(S(=O)(=O)Nc4ncccn4)cc3)n2)cc1	.	i
Cc1ccc(SCc2nc(N)nc(Nc3ccccc3C)n2)cc1C	6.7*	i
CC(NC(=O)Cc1cccs1)C(c1cccs1)N1CCN(c2ccccc2)CC1 (centres undefined)	8.2*	i
CCOC(=O)C1CCCN(C(=O)c2cc(Nc3ccc(OC)cc3OC)nc3ccccc23)C1 (centres undefined)	-7.6	-7.6*
CC(=O)N1CCc2cc(S(=O)(=O)C(C)CC(=O)Nc3ccc(OC(F)(F)F)cc3)ccc21 (centres undefined)	1.2	i
O=C(CCN1CCN(C(=O)c2ccccc2)CC1)c1ccc(Br)cc1	-9	-9*
COc1ccc(N2CCN(C(=O)Cc3ccc(S(=O)(=O)N4CCOCC4)s3)CC2)cc1	0.04	i
CCOC(=O)CN1C(=O)C(C)(C)Oc2ccc(C(=O)Nc3ccccc3OC)cc21	-6.5	-6.5*
COc1ccc(CNC(=O)COC(=O)c2ccc(OCc3c(C)noc3C)cc2)cc1OC	0.44	i
CCOC(=O)CSc1c(-c2ccc(Cl)cc2)[nH]c2ccccc12	.	i
Cn1c2ccccc2c2c(C(=O)O)cn(C3CCCC3)c(=O)c21	.	i
O=C(Nc1cccc(Cl)c1)N(CCN1CCOCC1)Cc1cccc(Cl)c1	-7.3	-7.3*
COc1nc(-c2ccc(Cl)cc2Cl)nc2ccccc12	0.05	i
O=[N+]([O-])c1ccc(N2CCOCC2)cc1O	1.1	i
CC1CCC(C(C)C)C(OC(=O)CSc2nccc(=O)[nH]2)C1 (centres undefined)	.	i
Cc1c(NC(=O)N(C)c2ccccc2)c(=O)n(-c2ccccc2)n1C	.	i
COc1ccc(-c2nn(-c3ccccc3)cc2C(=O)NC(=S)Nc2cc(Cl)ccc2Cl)cc1	-7.7	-7.7*
Cc1cccc(C)c1OCc1cc(C(=O)N2CCCCCCC2)no1	-6.5	-6.5*
COc1nnc(-c2ccc(N3CCCCC3)c(NC(=O)C3CCCCC3)c2)c2ccccc12	-6.2	-6.2*
O=C(NNC(=S)NCc1ccccc1)c1ccc(Br)o1	.	i
Cc1ccc(N(CC(=O)NCc2ccco2)C(=O)CCC(=O)Nc2nccs2)cc1C	0.04	i
SMILES	KCNQ2 enhance	KCNQ2 inh
O=C1OCCC1Sc1nc2ccccc2c(=O)n1Cc1ccc(F)cc1 (centres undefined)	6.3*	i
CC(c1ccccn1)N(CCN(C)C)C(=S)Nc1cccc(F)c1 (centres undefined)	1.3	i
CCOC(=O)Cc1csc(NC(=S)NC(=O)c2ccccc2)n1	.	i
O=C(Nc1ccc(C(=O)O)cc1)/C(=C\c1ccc2c(c1)OCO2)NC(=O)c1ccco1	6.5*	i
CCc1nc(C)cn1S(=O)(=O)c1cc(F)ccc1OC	1.9	i
O=C(COC(=O)CCSc1ccccc1)NCc1ccccc1	2.1	i
CN(C)S(=O)(=O)c1ccc(/C(O)=C2/C(=O)C(=O)N(CCCN3CCOCC3)C2c2ccncc2)cc1 (centres undefined)	.	i
Cc1ccc(N2C(=O)N3[C@H](c4ccc(F)cc4)[C@@H]4C(=O)N(C5CCCCC5)C(=O)[C@@H]4[C@]3(Cc3ccccc3)C2=O)cc1	0.06	i
O=C(NCc1ccco1)c1cc2nc(-c3ccc4c(c3)OCO4)cc(C(F)(F)F)n2n1	-8.2	-8.2*
NNc1ccc(Cl)c(C(=O)O)c1	.	i
O=C1CSC(c2cccs2)N1c1ccccc1 (centres undefined)	0.72	i
Cc1nc(-c2ccc(NC(=O)c3ccc(Br)o3)cc2)cs1	.	i
CCN(CC)S(=O)(=O)c1ccc(N2CCOCC2)c(NC(=O)COc2ccc(Cl)cc2)c1	-6.6	-6.6*
CC/C(=N\NC(=O)c1ccc2c(c1)OCO2)C12CC3CC(CC(C3)C1)C2	.	i
O=C(CCc1ccc(CCC(=O)c2cccs2)s1)c1cccs1	-6.8	-6.8*
CCN(C(=S)Nc1ccc(Oc2ccccc2)cc1)c1ccccc1	.	i
CS(=O)(=O)NNC(=O)c1sccc1OCc1ncc(C(F)(F)F)cc1Cl	.	i
CC(OC(=O)C1CC1C)C(=O)Nc1ncc(Cl)cc1Cl (centres undefined)	0.3	i
Cc1onc(-c2ccccc2)c1C(=O)NC(=S)Nc1sc2c(c1C#N)CCC(C)C2 (centres undefined)	10*	i
CN(CC(=O)Nc1ccc(F)cc1)C(=O)C1CC(=O)N(Cc2ccccc2)C1 (centres undefined)	1.2	i
O=C(NCCCN1CCCC1)c1ccc(CS(=O)(=O)c2c(Cl)cccc2Cl)o1	.	i
c1ccc2c(Nc3nc(N4CCOCC4)c4ccccc4n3)cccc2c1	-6.5	-6.5*
O=c1c2ccccc2nc2n1C(CSCc1ccc(Cl)cc1Cl)CS2 (centres undefined)	0.85	i
O=C(NC1CCc2ccccc21)c1cc(COc2cncc(Cl)c2)on1 (centres undefined)	.	i
Cc1ccc(C(C[N+](=O)[O-])c2c(N)n(C)c(=O)n(C)c2=O)cc1 (centres undefined)	-8	-8*
SMILES	KCNQ2 enhance	KCNQ2 inh
Cc1ccccc1CS(=O)(=O)c1nnc([C@H](CC(C)C)NC(=O)OC(C)(C)C)o1	-5.6	-5.6*
CCN1CCN(c2ccc(S(=O)(=O)N3CCOCC3)cc2NC(=O)c2ccc(F)cc2Cl)CC1	.	i
CC(CCc1ccccc1)NC(=O)COC(=O)c1cccc2ccccc12 (centres undefined)	.	i
CC1CCc2c(sc(NC(=O)c3cccs3)c2C(=O)O)C1 (centres undefined)	2	i
Cc1nc(CSc2ccc(Cl)cc2)cc(NCc2ccccc2)n1	-5.7	-5.7*
C[C@H]1[C@H](C)CC[C@]2(C)CC[C@]3(C)C(=CC[C@@H]4[C@@]5(C)CC[C@@H](O)[C@](C)(C(=O)O)[C@@H]5CC[C@]43C)[C@H]12	-9.2	-9.2*
CC(C)c1ccc(NC(=O)[C@H](Cc2c[nH]c3ccccc23)NC(=O)[C@@H]2Cc3ccccc3CN2)cc1	-8.2	-8.2*
COc1ccc2c(c1)C(=O)N(Cc1ccccc1)C(=O)C2(C)C	.	i
Cn1c(=O)c2c(nc(Br)n2Cc2ccccc2Cl)n(C)c1=O	.	i
COc1ccc(/C=C2\SC(=S)NC2=O)cc1OS(=O)(=O)c1ccc(NC(C)=O)cc1	.	i
Cc1c(C(N)=O)c(-c2ccccc2)nn1-c1ccccc1	0.5	i
CCN1C(=O)C(CC(=O)Nc2ccc(OC)cc2)N(CCc2ccc(F)cc2)C1=S (centres undefined)	-7.5	-7.5*
CC1CN(c2nc3ccccc3nc2C(C#N)C(=O)NCc2ccc3c(c2)OCO3)CC(C)O1 (centres undefined)	-5.6	-5.6*
CC(C)(C)c1ccc(S(=O)(=O)N2CC(=O)Nc3ccccc32)cc1	.	i
NC(=NCCc1c[nH]c2ccccc12)NC(=O)c1ccc(Cl)cc1	-5.7	-5.7*
CC1=NOC(=O)/C1=C\c1ccc(-c2ccc(Br)cc2C(=O)O)o1	1.2	i
O=C1C2CCCCN2C(=O)N1CCCCN1CCN(c2cccc(Br)c2)CC1 (centres undefined)	0.26	i
CN1CCOc2ccc(S(=O)(=O)NCCc3ccc(Cl)cc3)cc21	-6.7	-6.7*
CCOc1ccccc1CNS(=O)(=O)c1cnc[nH]1	0.07	i
CCS(=O)(=O)c1nn2c(N)c(/C=C3/C=CC(=O)C(OC)=C3)c(=O)nc2s1	.	i
O=C(CNC(=O)c1sc2ccccc2c1Cl)Nc1ccccc1F	1.3	i
Cc1noc(C)c1COc1ccc(C(=O)OCC(=O)NCc2ccccc2Cl)cc1	-6.5	-6.5*
